Experimental data as given in PubChem BioAssay (EPA / NIEHS).
Values joined by “and” are separate entries in the source; they are usually repeats but may differ in a detail not shown here. Equal entries are not always repeated. Some compounds were tested as several samples or in several runs, with calls that do not always agree. Active and inactive are the calls of the source. How the source made its calls: active means hit-call score of the fitted dose curve at least 0.9, where 1 is the maximum; inactive means score below 0.9.

Read-out: Plasminogen activator inhibitor-1 (PAI1), SERPINE1 (gene 5054)
Experiment: BSK_MyoF_PAI1: BioMAP Diversity Plus: MyoF Assay for Plasminogen activator inhibitor-1 (PAI1) Biomarker Activity (AID 2284256);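 on outcome: PAI-1 protein level measured by ELISA in fibroblast cultures; PAI-1 read 24 h after compound addition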
Conditions: primary human lung fibroblasts
Protocol: BSK_MyoF is a cell-based, multiplexed-readout assay that uses lung fibroblasts, […], with measurements taken at 24 hours after chemical dosing in a microplate: 96-well plate.BSK_MyoF_PAI1 is an assay component measured in the BSK_MyoF assay. It measures PAI-1 antibody related to regulation of gene expression using ELISA technology.Data from the assay component BSK_MyoF_PAI1 was analyzed at the endpoint, BSK_MyoF_PAI1, in the positive analysis fitting direction relative to DMSO as the negative control and baseline of activity. Using a type of binding reporter, gain or loss-of-signal activity can be used to understand protein changes. To generalize the intended target to other relatable targets, this assay endpoint is annotated to the 'cytokine' intended target family, where the subfamily is 'plasmogen activator inhibitor'.
The levels of cell surface (or secreted, indicated by the prefix "s") biomarker endpoints were measured by ELISA. Overt cytotoxicity to cells in confluent adherent cultures (all systems other than the BT system) was assessed by measuring total protein levels using sulforhodamine B (SRB) staining in parallel cultures at the time of biomarker measurements, indicated as SRB endpoints. For proliferation assays for adherent cell types, individual cell types are cultured at sub-confluence and relative cell numbers quantified by SRB staining at time points optimized for each system (48 h: 3C and CASM3C systems; 72 h: BT and HDF3CGF systems; 96 h: SAg system). SRB was performed by staining cells with 0.1% SRB after fixation with 10% TCA and reading wells at 560 nm.Viability and proliferation of PBMC (T cells) was quantified by Alamar Blue reduction for the SAg and BT systems. For PBMC viability (referred to as PBMC Cytotoxicity within the assay endpoint names), cells were plated (75,000/well in a 96-well plate) and then chemical samples added for 1 h before addition of activators, SEB and TSST-1 (20 ng/mL final concentration each). Cells were incubated for 90 h. Then, Alamar Blue (20 uL/well) (Invitrogen, Cat DAL1100) was added for 6 h, and the plates were read with a fluorescence microplate reader at 546/580 nm (excitation/emission). For PBMC proliferation, cells were plated and activated as above but incubated for only 16 h prior to addition of Alamar Blue. Plates were read after 6 h.
For `ClC1C(Cl)C(Cl)C(Cl)C(Cl)C1Cl` (stereo not given), the AC50 was 295 nM (active) and the outcome was “inactive”. With `O=S(=O)(O)C(F)(F)C(F)(F)C(F)(F)C(F)(F)C(F)(F)C(F)(F)C(F)(F)C(F)(F)F` the outcome was “inactive”. For `O=C(O)C(F)(F)C(F)(F)C(F)(F)C(F)(F)C(F)(F)C(F)(F)C(F)(F)F`, the outcome was “inactive”.

Read-out: Interleukin-8 (IL8), CXCL8 (gene 3576)
Experiment: BSK_MyoF_IL8: BioMAP Diversity Plus: MyoF Assay for Interleukin-8 (IL8) Biomarker Activity (AID 2284261)
Conditions: primary human lung fibroblasts
Summary of the method: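 IL-8 levels were measured by ELISA in human lung fibroblasts harvested 24 h after compound addition. Responses were analysed as gain of signal over the DMSO baseline.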
In the case of `ClC1C(Cl)C(Cl)C(Cl)C(Cl)C1Cl` (stereo not given), the outcome is reported as “inactive”. For `O=S(=O)(O)C(F)(F)C(F)(F)C(F)(F)C(F)(F)C(F)(F)C(F)(F)C(F)(F)C(F)(F)F`, the outcome was “inactive”. For `O=C(O)C(F)(F)C(F)(F)C(F)(F)C(F)(F)C(F)(F)C(F)(F)C(F)(F)F`, the outcome was “inactive”.

Read-out: Decorin, DCN (gene 1634)
Experiment: BSK_MyoF_Decorin: BioMAP Diversity Plus: MyoF Assay for Decorin Biomarker Activity (AID 2284265)
Conditions: primary human lung fibroblasts
Summary of the method: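 Compound is added to lung fibroblast cultures; cells incubate 24 h; decorin is then measured by ELISA; the response is analysed upward against DMSO controls.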
With `ClC1C(Cl)C(Cl)C(Cl)C(Cl)C1Cl` (stereo not given) the outcome was “inactive”. For `O=S(=O)(O)C(F)(F)C(F)(F)C(F)(F)C(F)(F)C(F)(F)C(F)(F)C(F)(F)C(F)(F)F`, the outcome was “inactive”. With `O=C(O)C(F)(F)C(F)(F)C(F)(F)C(F)(F)C(F)(F)C(F)(F)C(F)(F)F` the outcome was “inactive”.

Read-out: not listed separately
Experiment: BSK_MyoF_SRB: Viability Assessment in the BioMAP Diversity Plus: MyoF Assay (AID 2284267);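 further: total protein by SRB absorbance in parallel cultures as cytotoxicity measure; cells assessed 24 h after compound addition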
Conditions: primary human lung fibroblasts
Summary of the method: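 In this viability endpoint, fibroblasts from human lung are treated for 24 h, TCA-fixed, SRB-stained (0.1%) and read at 560 nm. Gain of signal relative to DMSO defines activity.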
With `ClC1C(Cl)C(Cl)C(Cl)C(Cl)C1Cl` (stereo not given) the AC50 was 18.6 µM (active) and 726 nM (active) and the outcome was “inactive”. In the case of `O=S(=O)(O)C(F)(F)C(F)(F)C(F)(F)C(F)(F)C(F)(F)C(F)(F)C(F)(F)C(F)(F)F`, the outcome is reported as “inactive”. In the case of `O=C(O)C(F)(F)C(F)(F)C(F)(F)C(F)(F)C(F)(F)C(F)(F)C(F)(F)F`, the outcome is reported as “inactive”.

Read-out: Matrix Metallopeptidase 1 (MMP1), MMP1 (gene 4312)
Experiment: BSK_MyoF_MMP1: BioMAP Diversity Plus: MyoF Assay for Matrix Metallopeptidase 1 (MMP1) Biomarker Activity (AID 2284268)
Conditions: primary human lung fibroblasts
Summary of the method: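 Lung fibroblast cultures were dosed with test chemicals and, after 24 h, MMP1 levels were measured by ELISA; responses were referenced to DMSO and analysed for increases.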
In the case of `ClC1C(Cl)C(Cl)C(Cl)C(Cl)C1Cl` (stereo not given), the AC50 is reported as 8.25 µM (active) and 6.92 µM (active) and 292 nM (active). For `O=S(=O)(O)C(F)(F)C(F)(F)C(F)(F)C(F)(F)C(F)(F)C(F)(F)C(F)(F)C(F)(F)F`, the outcome was “inactive”. For `O=C(O)C(F)(F)C(F)(F)C(F)(F)C(F)(F)C(F)(F)C(F)(F)C(F)(F)F`, the outcome was “inactive”.

Read-out: TIMP metallopeptidase inhibitor 1 (TIMP1), TIMP1 (gene 7076)
Experiment: BSK_MyoF_TIMP1: BioMAP Diversity Plus: MyoF Assay for TIMP metallopeptidase inhibitor 1 (TIMP1) Biomarker Activity (AID 2284269)
Conditions: primary human lung fibroblasts
Summary of the method: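 ELISA quantified TIMP-1 levels after 24 h dosing of primary human lung fibroblasts, with DMSO as baseline. Parallel SRB total protein staining (0.1% SRB after TCA fixation, 560 nm) flagged overt cytotoxicity.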
In the case of `ClC1C(Cl)C(Cl)C(Cl)C(Cl)C1Cl` (stereo not given), the outcome is reported as “inactive”. With `O=S(=O)(O)C(F)(F)C(F)(F)C(F)(F)C(F)(F)C(F)(F)C(F)(F)C(F)(F)C(F)(F)F` the outcome was “inactive”. In the case of `O=C(O)C(F)(F)C(F)(F)C(F)(F)C(F)(F)C(F)(F)C(F)(F)C(F)(F)F`, the outcome is reported as “inactive”.
